Data taken from PubChem BioAssay (NCI).
Compounds without any hit were thinned out: in the full panel of roughly 83,000, 20% have a hit.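 Step 1: grow cells in 96-well plates. Step 2: add test compound at a single concentration. Step 3: incubate 48 h. Step 4: record percent growth.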 A number with no mark means an inactive call. Active and inactive are the calls of the source. How the source made its calls: active means growth percent below 10; inactive means the rest.

Columns and labels:
Test in all cases: NCI-60 one-dose screen, 48 h (100 = growth as untreated, 0 = no growth, -100 = all killed)
Conditions in all cases: 10 µM unless noted
SR leukemia = test system: SR leukemia
RPMI-8226 leukemia = test system: RPMI-8226 leukemia
OVCAR-8 ovarian = test system: OVCAR-8 ovarian
OVCAR-5 ovarian = test system: OVCAR-5 ovarian
OVCAR-4 ovarian = test system: OVCAR-4 ovarian
SK-OV-3 ovarian = test system: SK-OV-3 ovarian
IGROV1 ovarian = test system: IGROV1 ovarian
OVCAR-3 ovarian = test system: OVCAR-3 ovarian
HS 578T breast = test system: HS 578T breast
NCI/ADR-RES ovarian = test system: NCI/ADR-RES ovarian
T-47D breast = test system: T-47D breast
BT-549 breast = test system: BT-549 breast
MDA-MB-435 melanoma = test system: MDA-MB-435 melanoma
SW-620 colon = test system: SW-620 colon
MCF7 breast = test system: MCF7 breast
HCT-116 colon = test system: HCT-116 colon
HCC-2998 colon = test system: HCC-2998 colon
KM12 colon = test system: KM12 colon

Row | SMILES | growth (SR leukemia) | growth (RPMI-8226 leukemia) | growth (OVCAR-8 ovarian) | growth (OVCAR-5 ovarian) [%] | growth (OVCAR-4 ovarian) [%] | growth (SK-OV-3 ovarian) [%] | growth (IGROV1 ovarian) | growth (OVCAR-3 ovarian) | growth (HS 578T breast) [%] | growth (NCI/ADR-RES ovarian) | growth (T-47D breast) [%] | growth (BT-549 breast) [%] | growth (MDA-MB-435 melanoma) | growth (SW-620 colon) [%] | growth (MCF7 breast) [%] | growth (HCT-116 colon) | growth (HCC-2998 colon) | growth (KM12 colon) [%]
1 | COc1cccc(/C=C/C(=O)c2sc(Nc3ccc(O)cc3)nc2C)c1 | 35.8% | 4.79% (active) | 99.4% | 111 | 96.9 | 103 | 88.1% | 75.7% | 103 | 99% | 90.8 | 14.6 | 88.4% | 110 | 72.2 | 87.4% | 105% | 78.4
2 | O=C1Nc2cc(Cl)ccc2/C1=C/c1ccc(N2CCOCC2)s1 | 97% | 85.7% | 98.2% | 94.4 | 99.1 | 113 | 45.3% | 115% | 129 | 99.8% | 84 | 109 | 102% | 102 | 86.7 | 96.6% | 114% | 105
3 | Cc1c(C2=NNC(c3ccc4c(c3)OCO4)C2)[n+]([O-])c2ccccc2[n+]1[O-] (configuration not stated) | 92.2% | 98.9% | 109% | 91.9 | 76.3 | 97.1 | 84.4% | 93.4% | 94.3 | 95.4% | 92.3 | 91 | 108% | 98.4 | 92.8 | 99.2% | 84.2% | 113
4 | CC1=CNNc2c3ncnc-3ncn21 | 97.4% | 103% | 107% | 101 | 111 | 103 | 108% | 105% | 110 | 105% | 101 | 106 | 111% | 102 | 111 | 102% | 102% | 103
5 | Cc1cnc(NC(=O)C(Cc2ccccc2)NC(=O)c2ccccc2)s1 (configuration not stated) | 41% | -15.7% (active) | 92.6% | 106 | 59.4 | 108 | -19.6% (active) | 83.8% | 85.8 | 65.6% | 87.3 | 88.4 | 13.2% | 80.3 | 46.2 | 49.7% | 73.3% | 60.2
6 | CC(=O)Oc1cccc(OC(C)=O)c1OC(C)=O | 89.6% | 105% | 106% | 99.9 | 105 | 87 | 101% | 111% | 107 | 108% | 97.1 | 94.3 | 94.6% | 114 | 88.7 | 89.5% | 92.1% | 105
7 | COc1ccc(C2CC(c3cccs3)=NN2c2ccc(S(=O)(=O)NC(=O)Nc3ccc(C)cc3)cc2)cc1 (configuration not stated) | 84.7% | 83.4% | 99.8% | 115 | 106 | 78.3 | 108% | 98.2% | 96 | 103% | 78.8 | 74.2 | 61.9% | 106 | 97.1 | 85.1% | 109% | 97.4
8 | CCn1cc(C2NC(=O)c3cc(F)ccc3N2)c2cccc(Cl)c21 (configuration not stated) | -10.1% (active) | 9.88% (active) | -35.9% (active) | 36 | 39.4 | 27.7 | 18.2% | 6.84% (active) | 12.4 | 1.68% (active) | 58.3 | 26.9 | -31.7% (active) | 20.8 | 15.5 | 8.12% (active) | 7.64% (active) | 19.2
9 | CCCCC[C@@H]1Cc2cc(O)c(C(=O)O)c3c2[C@H](C[C@@]2(CCCO2)O3)O1 | 64.4% | 98.7% | 101% | 104 | 94.2 | 113 | -4.39% (active) | 107% | 122 | 96.1% | 108 | 115 | 97.2% | 111 | 102 | 100% | 95.9% | 118
